Screening data as filed in PubChem BioAssay.
NALP3 yeast inh = blocks the NALP3 inflammasome reconstituted in yeast | 330,000 compounds, 0.39% hits | Yeast reconstituted NLRP3/ASC/caspase-1, beta-gal luminescence, 24 h | inhibition, % at 10 µM | AID 2825;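 active = inhibition of 50% or more; inactive = inhibition below 50%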;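 note: plate controls were induced DMSO wells for no effect and uninduced yeast grown without galactose for full effect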
TIM10 inh = growth inhibitors of TIM10 yeast strain; AID 463195; inhibition, % at 10 µM; S. cerevisiae TIM10 strain growth, BacTiter-Glo luminescence, 24 h; 330,000 compounds, 1.4% hits;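 active = inhibition of 40% or more at the single tested concentration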;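 note: wild-type TIM10 isogenic control strain grown at permissive 25 °C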
tim10-1 inh = growth inhibitors of tim10-1 mutant yeast; S. cerevisiae tim10-1 ts strain growth, BacTiter-Glo, 24 h; inhibition, % at 20 µM; 330,000 compounds, 2.2% hits; AID 463190;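 active = inhibition of at least 40%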;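 note: mutant grown at 25 °C; 0% = DMSO wells with yeast and 100% = wells holding no yeast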
PfHsp90 yeast 2 = reduces growth (ATP signal) of yeast expressing P. falciparum Hsp90; S. cerevisiae expressing PfHsp90, BacTiter-Glo ATP, 48 h; yeast lacking PDR1 and PDR3 efflux regulators; inhibition, % at 9.4 µM; 310,000 compounds, 0.32% hits;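 active = every replicate shows inhibition above about 80%, whatever the replicate mean, limit read from the data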;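 note: 0% = DMSO neutral controls and 100% = 20 µM radicicol positive controls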
tim23-1 inh = growth inhibitors of tim23-1 mutant yeast. S. cerevisiae tim23-1 growth, BacTiter-Glo luminescence, 24 h. inhibition, % at 20 µM. 330,000 compounds, 1.3% hits. AID 463212;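 active = growth inhibition of the mutant yeast at or above 50%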;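 note: temperature-sensitive mutant grown at 25 °C; plate controls were DMSO-treated mutant yeast for no effect and medium wells lacking yeast for full effect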
tim23-1 conf = tim23-1 yeast growth inhibition, confirmed. S. cerevisiae tim23-1 growth, BacTiter-Glo luminescence, 24 h. AID 463218. inhibition, % at 20 µM. shares compounds with tim23-1 inh. 4,400 compounds, 83% hits;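 active = inhibition above about 39% in either of two replicate wells at 20 µM, limit read from the data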;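 note: temperature-sensitive tim23-1 mutant grown at 25 °C; 0% = DMSO wells with yeast and 100% = medium wells without yeast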
* hit, by the source's call; / = no result shown. In the library only some 3.7% were active in any assay of this set; here they are far more common.

SMILES	NALP3 yeast inh	TIM10 inh	tim10-1 inh	PfHsp90 yeast 2	tim23-1 inh	tim23-1 conf
N/C(=N\OC(=O)c1ccco1)c1cccnc1	24.1	-6.7	-8.2	5.2	8.4	/
COc1ccc(C(=O)NCC(C)C)c(OC)c1	15.4	4.6	-2.5	-8.0	72.4*	6.7
CNc1cnn(-c2ccccc2)c(=O)c1Cl	5.6	-0.2	-5.5	-17.9	30.4	/
Cc1nc2cc(-c3ccccc3)sc2c(=O)n1N	13.4	32.5	36.1	56.4	51.1*	52.8*
O=C(NCCCc1ccccc1)c1cccc(Br)c1	3.3	16.5	9.3	-6.3	27.4	/
CCCCc1c(C)nc2ccc(C)cc2c1SCCC(=O)O	14.9	9.6	21.7	11.4	55.4*	33.6
O=C(COC(=O)/C=C/c1cccs1)Nc1ccc2ccccc2c1	2.4	9.8	8.7	11.8	0.1	/
O=C(CC1C(=O)N(c2ccccc2)C(=S)N1c1ccccc1)c1ccc(Br)cc1 (stereo not drawn)	10.2	34.5	33.2	19.0	24.2	/
Cc1ccc(OCC(=O)NNC(=O)c2ccc(NC(=O)C3CC3)cc2)c(C)c1	18.3	8.3	10.1	-29.3	3.5	/
O=c1oc2cc(Oc3ccc(C(F)(F)F)cc3[N+](=O)[O-])ccc2c2c1CCC2	18.6	4.2	11.4	-8.0	5.6	/
CCCCCCSC1=C(C#N)C(c2ccccc2)CC(=O)N1 (stereo not drawn)	17.0	28.7	27.5	15.5	50.8*	45.8*
O=[N+]([O-])c1ccc(N=Nc2c(O)[nH]c3ccc(F)cc23)cc1	9.0	2.8	35.1	-22.2	50.0*	13.1
CC(C)(C)C(=O)N1CCC2CC1c1cc(Cl)ccc12 (stereo not drawn)	/	/	/	-13.3	/	/
O=C(Nc1ccccc1C(=O)Nc1ccc(Br)cn1)c1ccccc1Cl	21.6	18.1	37.3	-28.6	51.7*	53.6*
O=C(O)c1cccc(N/N=C(\N=Nc2ccccc2)c2ccccc2)c1	26.3	3.0	34.3	0.2	52.9*	45.9*
CCN(Cc1ccccc1)C(=O)COC(=O)Cc1c[nH]c2ccccc12	28.5	13.0	14.1	/	26.5	/
CC(C)NC(=O)C(=O)NNC(=O)CCc1ccccc1	12.8	-0.8	-3.8	0.1	9.3	/
O=C(COC(=O)c1cncc(Br)c1)NCC12CC3CC(CC(C3)C1)C2	25.2	14.0	28.5	1.8	32.6	/
Cc1cccc(NC(=S)NC(=O)/C=C/c2ccco2)n1	10.3	21.2	22.7	/	57.0*	40.2*
O=C(c1cccnc1)C1Cc2ccccc2C1=O (stereo not drawn)	-2.5	13.2	1.5	28.8	53.7*	52.5*
Cc1ccc2nc(-c3cc(-c4ccccc4)no3)cn2c1	9.9	30.1	3.3	-0.1	54.9*	47.2*
C=CCN1CCN(C(=O)c2oc3ccccc3c2C)CC1	1.8	-5.1	-0.7	23.3	4.8	/
CCc1ccc(OCC(=O)N2CCN(c3ccccn3)CC2)c(Br)c1	26.1	25.8	37.4	-12.6	52.7*	38.5
CN1CCN(NC(=O)Nc2cccc(F)c2)CC1	8.8	1.8	-19.7	-3.6	-7.6	/
Cc1ccc(/C=C2/NC(=O)N(Cc3ccccc3)C2=O)o1	19.3	2.0	24.6	7.2	68.3*	58.0*
SMILES	NALP3 yeast inh	TIM10 inh	tim10-1 inh	PfHsp90 yeast 2	tim23-1 inh	tim23-1 conf
CCOCCCNC(=O)c1ccc(OC2CCN(C(C)=O)CC2)c(OC)c1	0.1	-5.5	-11.7	-6.1	14.8	/
COc1cc(/C=C/C(=O)c2c(O)cc(C)oc2=O)cc(OC)c1O	7.1	20.8	31.4	/	27.5	/
O=C(Cc1cccc(NC(=O)C2CCCN(C(=O)CCc3ccccc3)C2)c1)Nc1ccc(C(=O)N2CCOCC2)cc1 (stereo not drawn)	/	/	/	2.4	/	/
O=C(NC1CCCCCC1)c1c(O)nc2sccn2c1=O	45.3	36.6	38.8	-10.2	69.4*	45.5*
COc1ccc(-c2nnc(SCc3cccc(C)c3)n2N)cc1	7.6	24.7	12.5	-18.6	20.4	/
N#Cc1nc(Nc2cc(F)cc(F)c2)c2ncn(CC(F)F)c2n1	36.8	21.2	19.7	16.4	52.4*	36.1
NC1=NC(=O)/C(=C/C=C/c2cccs2)S1	0.5	3.6	4.8	21.3	-1.3	/
Cc1ccc(C2CC(=O)NC(SCc3ccccc3)=C2C#N)cc1 (stereo not drawn)	17.4	21.6	24.3	8.3	27.3	/
COc1cccc(/C=N/NC(=O)c2cc(C34CC5CC(CC(C5)C3)C4)[nH]n2)c1	14.8	9.7	9.3	-5.5	65.7*	41.5*
Nc1ccc(C(=O)Nc2nc3ccccc3s2)cc1	30.1	11.5	2.5	25.1	50.6*	44.3*
COc1ccc(C(=O)Nc2nc3ccccc3s2)c(OC)c1	37.4	20.3	33.2	58.0	62.6*	74.8*
CC1=CC[C@@]23CCCN2C(=O)CCC[C@H]3C1	/	-4.9	12.7	-6.9	88.5*	7.0
O=C(NCc1cccnc1)/C(=C\c1ccc(-c2ccc(Br)cc2)o1)S(=O)(=O)c1ccccc1	-0.8	34.8	38.6	14.5	51.5*	63.3*
O=C(Cn1ncc(Cl)c(Cl)c1=O)c1ccc2c(c1)OCCO2	46.0	-27.3	-34.1	-3.2	58.4*	30.9
Fc1ccc(C2=Nn3c(nnc3-c3n[nH]c4c3CCC4)SC2)cc1	-0.8	2.6	-7.3	5.5	7.0	/
Cc1ccc(CNC(=O)CCc2cn(C)c3ccccc23)cc1	26.9	-23.9	21.9	10.4	15.7	/
O=c1c2ccccc2cnn1-c1ccc2ccccc2c1	15.0	9.1	20.5	/	40.0	/
C=CCNC1=C(Cl)C(=O)c2ccccc2C1=O	11.8	35.9	37.4	-32.7	54.2*	44.1*
COCCn1c(COc2cccc(OC)c2)nnc1SCC(=O)NC1CCCC1	8.3	-6.2	-3.4	30.8	-9.5	/
C#CCOCCOCCOCCNc1nc(N2CCN(C(=O)CCCCCCCCCCNC(=O)[C@H]([C@@H](C)CC)n3cc(CCCCN=C(N)N)nn3)CC2)nc(N2CCN(C(=O)CCCCCCCCCCNC(=O)[C@H](CCCCN)n3cc(C[C@@H](C)CC)nn3)CC2)n1	19.3	17.6	25.9	/	52.1*	44.7*
COc1ccc(C2(c3ccc(OC)cc3)NC(=O)N(CC(=O)Nc3ccc(OC)c(OC)c3)C2=O)cc1	15.3	4.0	-2.2	-17.4	-0.1	/
Cc1cc2oc(=O)cc(-c3ccccc3)c2c(C)c1-c1ccc(CO)cc1	/	-4.3	14.2	-36.5	53.5*	32.8
CC(C)Cn1c(N)c(C(=O)COC(=O)c2ccc(Cl)cc2)c(=O)n(C)c1=O	13.7	32.9	31.7	/	31.3	/
O=C(CNc1ccc(Br)cc1)Nc1ccc(S(=O)(=O)N2CCCC2)cc1	3.1	13.1	23.8	4.6	33.6	/
COC(=O)COc1ccccc1C(N)=O	1.5	-4.6	-1.7	12.1	10.4	/
COc1ccc(C(=O)CC(=O)c2ccccc2O)cc1	30.2	6.6	3.6	-31.1	50.3*	52.5*
COc1ccccc1C1CC(c2ccc(NS(C)(=O)=O)cc2)=NN1C(=O)c1ccccc1 (stereo not drawn)	-6.9	18.8	20.9	-10.2	16.6	/
O=C(Nc1ncc([N+](=O)[O-])s1)c1ccc2c(c1)OCO2	38.5	34.5	34.0	53.3	57.0*	58.8*
CC(/C=N/NC(=O)c1cccs1)=C\c1ccco1	17.8	23.1	6.0	3.1	63.7*	71.0*
CC(=O)c1c(O)c2ccccc2n(Cc2ccccc2)c1=O	16.9	10.6	27.7	-0.8	56.3*	35.9
